For test [1], the target named is Guanine nucleotide-binding protein G(i) subunit alpha-1 (Homo sapiens) (UniProt P63096). Briefly: qHTS Assay for Inhibitors of RGS12 GoLoco Motif Activity (Green Fluorophore) (AID 879).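 Note: 0% = labeled peptide with Gαi1 and full inhibition = labeled peptide alone without protein; negative values mean loss of peptide binding seen as reduced polarization.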 The essentials:
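A drop in FITC polarization marked displacement of the FITC-tagged RGS12 GoLoco peptide (10 nM) from Gαi1 (50 nM). Compounds were incubated 10 min at room temperature in Tris pH 7.5 buffer containing 150 mM NaCl, 0.1 mM GDP and 0.05% NP40; unlabeled peptide titration served as control.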
On the technique in general: qHTS replaces the single test concentration by a dilution series.

Test [2] is described as follows: qHTS Assay for Identification of Small Molecule Antagonists for NFkB Signaling Pathway (AID 895; active = well fitted inhibition curve with a large enough effect in the signal ratio, with a control signal flat, not every such curve was filed as active; the % refers to the signal ratio; note: % is set by controls: 0 for no effect and ±100 for the full control effect). The essentials: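 NFkB-bla ME-180 cervical carcinoma cells with beta-lactamase reporter under NFkB response element; compounds added, then TNF alpha at 10 pM final (EC50), 5 h at 37 C. LiveBLAzer substrate 2 h, room temperature; emission 460/530 nm at 405 nm excitation.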

Test [3] concerns the target Muscarinic acetylcholine receptor M1 (Rattus norvegicus) (UniProt P08482). Briefly: qHTS Assay for Antagonists of Acetylcholine Muscarinic M1 Receptor: Kinetic Measurement of Intracellular Calcium Response (AID 943). Note: nearly all actives have a fitted effect of over 75% in size. Note: potency is the fitted concentration of half-maximal effect. The essentials: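 Quantitative HTS in CHO-M1 (rat receptor) cells: 10 min compound exposure ahead of 100 nM carbachol, Fluo-4 fluorescence followed 4 min, value expressed as peak-to-basal ratio.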

The target is the same in test [4]. Briefly: qHTS Assay for Antagonists of Acetylcholine Muscarinic M1 Receptor: Measurement of IP-One Response (AID 944). Note: nearly all actives have a fitted effect of over 75% in size. Note: potency is the fitted concentration of half-maximal effect. The essentials:
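Antagonism was measured as loss of carbachol-driven (EC80) IP1 accumulation in CHO cells carrying rat M1, using a homogeneous IP-One TR-FRET kit read at 620 and 665 nm.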

Test [5] deals with Alpha-galactosidase A (Homo sapiens) (UniProt P06280). Put plainly: Counterscreen for Glucocerebrosidase Inhibitors: qHTS Assay for Human alpha-Galactosidase at pH 4.5 (AID 992). Note: 0% is about no effect. The essentials:
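Each compound is preincubated briefly with 2 nM enzyme before substrate addition (80 uM); plates then sit 20 min at ambient temperature, are quenched with 1M NaOH/1M glycine, and read fluorometrically.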

For test [6], the target named is Cytochrome P450 2C19 (Homo sapiens) (UniProt P33261). Briefly: qHTS Assay for Inhibitors and Substrates of Cytochrome P450 2C19 (AID 899). For activity, negative = inhibition: % is set by controls: 0 for no effect and ±100 for the full control effect. Note: nearly all actives have a fitted effect of over 60% in size. Note: potency is the fitted concentration of half-maximal effect. The essentials:
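Human CYP2C19 (5nM) with Luciferin-H EGE at 10uM (its KM) in 50mM KPO4 was preincubated with compound for 10 min at 37C. NADPH regeneration started a 60 min 37C reaction. Luciferin was read by luminescence, normalized to 57uM ketoconazole.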

Test [7] deals with Cytochrome P450 3A4 (Homo sapiens) (UniProt P08684). Briefly: qHTS Assay for Inhibitors and Substrates of Cytochrome P450 3A4 (AID 884). Note: nearly all actives have a fitted effect of over 50% in size. Note: potency is the fitted concentration of half-maximal effect. The essentials:
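Luminescent readout of luciferin produced by CYP3A4 (20 nM) dealkylation of Luciferin-PPXE, 25 uM (its KM). NADPH-driven reaction ran 60 min at RT after 10 min compound preincubation; data scaled to 57 uM ketoconazole as 100% inhibition.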

The nature of test [8]: Confirmation and Secondary Assay for Modulators of Hemoglobin Beta Chain Splicing at IVS2 654 locus (AID 910).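 Note: per-well total GFP intensity by laser scanning cytometry after 2-day treatment; % of control where 0% means no effect.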 The essentials:
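HeLa cells stably carrying EGFP interrupted by mutant beta-globin IVS2-654 intron (CMV-driven) were treated with compound for 2 days at 37C; corrected splicing was scored as total peak GFP intensity per well (488 nm excitation, 500-520 nm emission).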

The nature of test [9]: Confirmation and Secondary Assay for Modulators of Hemoglobin Beta Chain Splicing at IVS2 705 locus (AID 930).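 Note: HeLa cells stably expressing the EGFP-705 splicing reporter; GFP fluorescence per well restored by corrected splicing of the IVS2-705 intron in EGFP; % of control where 0% means no effect.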 The essentials:
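Splice-correction reporter: EGFP cDNA split by beta-globin intron 2 bearing the 705 mutation, stably in HeLa. Compound incubation 2 days, 37C; fluorescent objects 5-250 µm summed per well.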

Test [10] addresses Rap guanine nucleotide exchange factor 3 (Homo sapiens) (UniProt O95398). Briefly: Confirmatory qHTS for agonist of cAMP-regulated guanine nucleotide exchange factor 3 (EPAC1) (AID 1645881).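 Note: EPAC1 catalysed release of BODIPY-GDP from Rap1B seen as fluorescence loss; 100% = effect of cAMP agonist control; nearly all actives have a fitted effect of over 75% in size.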
The target in test [11] is Rap guanine nucleotide exchange factor 4 (Homo sapiens) (UniProt Q8WZA2). Put plainly: Confirmatory qHTS for agonist of cAMP-regulated guanine nucleotide exchange factor 4 (EPAC2) (AID 1645884).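 Note: nucleotide exchange releases bodipy-GDP from Rap1 and this lowers its fluorescence; % is set by controls: 0 for no effect and ±100 for the full control effect; nearly all actives have a fitted effect of over 65% in size.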
Chain of Rap guanine nucleotide exchange factor 4 (Homo sapiens) (Q8WZA2 whole entry, looked up): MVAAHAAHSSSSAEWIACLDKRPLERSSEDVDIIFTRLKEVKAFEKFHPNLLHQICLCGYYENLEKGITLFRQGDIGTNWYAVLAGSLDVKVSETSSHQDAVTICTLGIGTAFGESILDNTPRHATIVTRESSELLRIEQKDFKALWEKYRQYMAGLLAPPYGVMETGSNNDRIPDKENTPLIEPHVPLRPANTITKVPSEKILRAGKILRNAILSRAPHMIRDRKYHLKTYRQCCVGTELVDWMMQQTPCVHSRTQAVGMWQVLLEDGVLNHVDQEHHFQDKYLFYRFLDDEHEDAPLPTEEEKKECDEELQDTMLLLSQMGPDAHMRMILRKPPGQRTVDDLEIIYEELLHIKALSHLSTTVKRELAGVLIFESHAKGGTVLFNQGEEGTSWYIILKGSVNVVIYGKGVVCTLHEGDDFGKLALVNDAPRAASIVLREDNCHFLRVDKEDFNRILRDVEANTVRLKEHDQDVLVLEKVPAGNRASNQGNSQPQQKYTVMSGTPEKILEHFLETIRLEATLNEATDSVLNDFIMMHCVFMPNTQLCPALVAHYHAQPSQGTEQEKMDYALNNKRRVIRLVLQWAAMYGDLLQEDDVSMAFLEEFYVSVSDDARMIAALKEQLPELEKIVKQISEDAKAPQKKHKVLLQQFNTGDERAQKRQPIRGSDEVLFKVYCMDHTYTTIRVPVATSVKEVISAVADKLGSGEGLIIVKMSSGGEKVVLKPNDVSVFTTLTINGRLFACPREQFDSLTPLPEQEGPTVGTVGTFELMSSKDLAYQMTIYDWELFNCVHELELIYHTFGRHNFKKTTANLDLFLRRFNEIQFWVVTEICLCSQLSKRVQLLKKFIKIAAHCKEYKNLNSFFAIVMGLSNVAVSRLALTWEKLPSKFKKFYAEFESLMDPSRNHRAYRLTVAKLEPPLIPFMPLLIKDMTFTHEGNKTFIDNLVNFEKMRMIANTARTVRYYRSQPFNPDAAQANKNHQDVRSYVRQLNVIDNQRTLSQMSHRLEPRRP
Test [12] concerns the target Rap guanine nucleotide exchange factor 3 (Homo sapiens) (UniProt O95398). Briefly: Confirmatory qHTS for antagonist of cAMP-regulated guanine nucleotide exchange factor 3 (EPAC1) (AID 1645880).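 For activity, negative = inhibition: plate controls were DMSO only for no effect and full effect of the ATA control for full effect.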 Note: nearly all actives have a fitted effect of over 55% in size. Note: potency is the fitted concentration of half-maximal effect. The essentials: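 Released BODIPY-GDP fluoresces less than Rap1-bound BODIPY-GDP; the signal is followed at 480/540 nm at 5-min intervals over 30 min, after 5 min at room temperature. Reactions contain 100 nM EPAC1, 250 nM RAP1B-BODIPY-GDP and 50 uM GDP; results are normalized to ATA and DMSO.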

Test [13] addresses Rap guanine nucleotide exchange factor 4 (Homo sapiens) (UniProt Q8WZA2). Put plainly: Confirmatory qHTS for antagonist of cAMP-regulated guanine nucleotide exchange factor 4 (EPAC2) (AID 1645885). Note: nearly all actives have a fitted effect of over 25% in size. Note: potency is the fitted concentration of half-maximal effect.
Test [14] deals with ATP-dependent 6-phosphofructokinase (Trypanosoma brucei brucei) (UniProt O15648). Put plainly: qHTS Assay to Find Inhibitors of T. brucei phosphofructokinase: hit validation (AID 492961).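 Note: luminescence reports ADP formed as PFK phosphorylates fructose-6-phosphate with ATP; % is set by controls: 0 for no effect and ±100 for the full control effect.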 The essentials: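 PFK 1.25 nM, F6P 0.5 mM, ATP 0.1 mM, MgCl2 5 mM, 0.1 M TEA pH 8.0, Tween20 0.01%, BSA 0.1%; 45 min RT. ADP-Glo two-step detection, luminescence. qHTS titration; curve fitting with curve-class categorization.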
Chain of ATP-dependent 6-phosphofructokinase (Trypanosoma brucei brucei) (O15648 whole entry, looked up): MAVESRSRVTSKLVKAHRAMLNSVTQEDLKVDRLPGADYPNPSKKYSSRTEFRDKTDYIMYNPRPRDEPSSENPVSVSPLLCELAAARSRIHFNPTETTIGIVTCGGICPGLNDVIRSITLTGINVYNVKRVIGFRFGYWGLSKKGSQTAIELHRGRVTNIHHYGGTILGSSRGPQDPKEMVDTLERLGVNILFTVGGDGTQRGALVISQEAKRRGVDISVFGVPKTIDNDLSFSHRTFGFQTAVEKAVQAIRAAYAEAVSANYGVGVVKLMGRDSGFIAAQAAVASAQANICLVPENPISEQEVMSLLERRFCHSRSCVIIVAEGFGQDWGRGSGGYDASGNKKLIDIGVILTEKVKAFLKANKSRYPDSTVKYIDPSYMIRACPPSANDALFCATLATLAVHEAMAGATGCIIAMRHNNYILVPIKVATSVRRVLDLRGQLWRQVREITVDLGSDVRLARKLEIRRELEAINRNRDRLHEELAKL

Test [15] in a line: qHTS profiling for inhibitors of Plasmodium falciparum proliferation (AID 504749).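 For activity, negative = inhibition: 0% = DMSO vehicle and full inhibition = artemisinin control.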 Note: nearly all actives have a fitted effect of over 60% in size. Note: potency is the fitted concentration of half-maximal effect. Particulars: P. falciparum in erythrocytes, SYBR Green DNA, 72 h, at 12.8 µM (top of the series). The essentials: (§1)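 Fluorescence of SYBR Green-bound parasite DNA, read at 485/535 nm, served as the growth measure. Infected erythrocytes were cultured with compound 72 h; artemisinin (0.29 uM) and DMSO wells defined the normalization range.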

The next test deals with CP192. Described as above. Particulars: P. falciparum in erythrocytes, SYBR Green DNA, 72 h; series mostly up to 28.7 µM. The essentials: as §1
The subject of a further test is DIV14. The description is as above. Particulars: P. falciparum in erythrocytes, SYBR Green DNA, 72 h; series mostly up to 28.7 µM. The essentials:
as §1

The test system of a further test is DIV17. The test is described as above. The following applies: P. falciparum in erythrocytes, SYBR Green DNA, 72 h; series mostly up to 28.7 µM. The essentials:
as §1

The test system of the next test is GB4. Described as above. Particulars: P. falciparum in erythrocytes, SYBR Green DNA, 72 h; series mostly up to 28.7 µM. The essentials:
as §1

The next test concerns PC49. The description is as above. The following applies: P. falciparum in erythrocytes, SYBR Green DNA, 72 h; series mostly up to 28.7 µM. The essentials: as §1

outcome, Potency and activity, negative = inhibition data for 19 molecules are collected here from PubChem BioAssay (NCATS).

Where “and” joins values, the source holds several entries; their conditions need not be identical. Equal entries are not always repeated. A number with no mark means an inactive call. Inconclusive results are not listed. Calls of active or inactive are those of the source. Unless noted, calls come from the whole dose curve; as a rule, active = well fitted curve in the direction sought with a large enough effect; inconclusive = small, poorly fitted or top-dose-only effect, or another doubt; inactive = no such curve, though single readings can be large; an effect the other way counts as inactive or inconclusive.

Chain of Muscarinic acetylcholine receptor M1 (Rattus norvegicus) (P08482 whole entry, looked up): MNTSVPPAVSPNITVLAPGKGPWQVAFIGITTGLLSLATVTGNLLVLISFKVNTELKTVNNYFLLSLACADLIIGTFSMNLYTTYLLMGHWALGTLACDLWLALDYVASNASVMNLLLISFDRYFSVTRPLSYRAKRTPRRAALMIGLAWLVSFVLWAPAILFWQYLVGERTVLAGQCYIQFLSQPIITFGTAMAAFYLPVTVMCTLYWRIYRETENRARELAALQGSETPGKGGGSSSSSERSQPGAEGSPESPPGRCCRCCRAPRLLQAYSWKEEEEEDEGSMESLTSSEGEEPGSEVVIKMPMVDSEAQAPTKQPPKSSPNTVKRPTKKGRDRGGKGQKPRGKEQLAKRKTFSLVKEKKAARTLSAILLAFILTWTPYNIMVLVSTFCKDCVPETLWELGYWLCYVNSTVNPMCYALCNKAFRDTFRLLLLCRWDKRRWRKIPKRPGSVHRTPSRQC
Chain of Cytochrome P450 2C19 (Homo sapiens) (P33261 whole entry, looked up): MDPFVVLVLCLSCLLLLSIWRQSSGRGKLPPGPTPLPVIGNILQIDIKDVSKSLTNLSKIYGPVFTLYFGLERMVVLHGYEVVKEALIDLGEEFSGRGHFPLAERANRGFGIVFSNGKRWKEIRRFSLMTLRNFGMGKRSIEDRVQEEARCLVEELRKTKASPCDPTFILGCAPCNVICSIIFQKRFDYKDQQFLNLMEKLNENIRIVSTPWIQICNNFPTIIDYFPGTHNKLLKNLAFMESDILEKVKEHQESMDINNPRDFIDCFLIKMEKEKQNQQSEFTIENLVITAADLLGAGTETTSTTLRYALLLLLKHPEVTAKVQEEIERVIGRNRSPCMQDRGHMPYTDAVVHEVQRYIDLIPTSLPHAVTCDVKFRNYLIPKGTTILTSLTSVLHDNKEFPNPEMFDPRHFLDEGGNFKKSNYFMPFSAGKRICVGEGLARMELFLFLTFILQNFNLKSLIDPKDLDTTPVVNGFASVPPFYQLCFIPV
Chain of Cytochrome P450 3A4 (Homo sapiens) (P08684 whole entry, looked up): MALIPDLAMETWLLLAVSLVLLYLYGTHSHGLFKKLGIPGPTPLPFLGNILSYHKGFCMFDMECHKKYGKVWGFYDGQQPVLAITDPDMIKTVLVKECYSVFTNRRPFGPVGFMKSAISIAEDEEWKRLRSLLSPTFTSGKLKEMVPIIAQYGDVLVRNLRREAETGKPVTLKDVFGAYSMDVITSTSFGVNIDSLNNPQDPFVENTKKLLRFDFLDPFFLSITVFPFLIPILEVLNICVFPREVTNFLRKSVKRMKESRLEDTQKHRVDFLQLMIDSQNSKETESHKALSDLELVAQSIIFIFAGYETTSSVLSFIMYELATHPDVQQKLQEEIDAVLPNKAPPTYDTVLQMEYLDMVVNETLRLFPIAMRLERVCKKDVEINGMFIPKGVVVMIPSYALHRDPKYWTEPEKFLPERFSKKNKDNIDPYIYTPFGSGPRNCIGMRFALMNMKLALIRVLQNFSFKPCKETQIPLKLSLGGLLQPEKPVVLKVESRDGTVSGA
Chain of Rap guanine nucleotide exchange factor 3 (Homo sapiens) (O95398 whole entry, looked up): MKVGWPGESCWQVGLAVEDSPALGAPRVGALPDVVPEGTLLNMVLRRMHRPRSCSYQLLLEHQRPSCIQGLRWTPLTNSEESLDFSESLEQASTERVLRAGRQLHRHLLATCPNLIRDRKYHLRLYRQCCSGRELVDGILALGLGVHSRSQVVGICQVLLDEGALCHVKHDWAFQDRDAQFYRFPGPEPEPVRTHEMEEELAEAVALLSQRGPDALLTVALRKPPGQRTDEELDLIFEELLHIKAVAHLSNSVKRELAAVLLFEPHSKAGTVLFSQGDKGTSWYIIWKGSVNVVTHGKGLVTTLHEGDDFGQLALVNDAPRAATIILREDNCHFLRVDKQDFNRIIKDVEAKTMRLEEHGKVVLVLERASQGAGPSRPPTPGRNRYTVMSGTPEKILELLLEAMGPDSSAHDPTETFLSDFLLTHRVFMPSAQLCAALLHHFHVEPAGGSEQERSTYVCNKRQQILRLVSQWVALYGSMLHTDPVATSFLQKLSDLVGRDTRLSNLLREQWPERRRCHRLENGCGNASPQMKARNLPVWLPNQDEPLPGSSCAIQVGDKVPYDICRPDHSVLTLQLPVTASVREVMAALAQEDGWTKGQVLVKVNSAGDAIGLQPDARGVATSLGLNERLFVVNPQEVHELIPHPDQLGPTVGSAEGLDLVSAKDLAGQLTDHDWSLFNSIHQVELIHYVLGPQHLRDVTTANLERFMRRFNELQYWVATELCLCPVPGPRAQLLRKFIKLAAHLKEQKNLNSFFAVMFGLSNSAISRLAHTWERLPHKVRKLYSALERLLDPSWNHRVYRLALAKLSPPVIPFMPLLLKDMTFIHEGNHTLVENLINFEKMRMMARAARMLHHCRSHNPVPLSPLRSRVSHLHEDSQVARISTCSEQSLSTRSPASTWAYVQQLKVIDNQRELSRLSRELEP
Chain of Guanine nucleotide-binding protein G(i) subunit alpha-1 (Homo sapiens) (P63096 whole entry, looked up): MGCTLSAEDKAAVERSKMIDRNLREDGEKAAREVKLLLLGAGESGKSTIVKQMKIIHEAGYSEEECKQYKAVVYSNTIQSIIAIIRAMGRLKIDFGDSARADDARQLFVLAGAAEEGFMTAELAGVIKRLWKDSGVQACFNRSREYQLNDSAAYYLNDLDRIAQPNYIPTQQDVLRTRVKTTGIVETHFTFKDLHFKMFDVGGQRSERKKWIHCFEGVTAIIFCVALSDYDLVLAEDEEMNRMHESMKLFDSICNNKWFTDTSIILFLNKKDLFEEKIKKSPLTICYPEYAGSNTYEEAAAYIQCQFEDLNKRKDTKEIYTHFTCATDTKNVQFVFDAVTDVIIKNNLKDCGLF
Chain of Alpha-galactosidase A (Homo sapiens) (P06280 whole entry, looked up): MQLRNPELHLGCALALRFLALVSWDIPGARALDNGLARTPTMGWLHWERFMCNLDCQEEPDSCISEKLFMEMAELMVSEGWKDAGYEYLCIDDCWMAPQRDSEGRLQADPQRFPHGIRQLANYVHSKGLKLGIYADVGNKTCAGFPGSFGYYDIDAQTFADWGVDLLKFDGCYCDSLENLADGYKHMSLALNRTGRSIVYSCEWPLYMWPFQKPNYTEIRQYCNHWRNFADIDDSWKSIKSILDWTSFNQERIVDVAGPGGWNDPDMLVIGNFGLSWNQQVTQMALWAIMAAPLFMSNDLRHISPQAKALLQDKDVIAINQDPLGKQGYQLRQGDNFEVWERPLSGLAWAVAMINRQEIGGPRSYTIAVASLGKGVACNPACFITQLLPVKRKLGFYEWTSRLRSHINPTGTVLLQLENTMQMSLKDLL

`N[C@]1(C(=O)O)CCc2cc(C(=O)O)ccc21`: the call in [1] and in test [5] was inactive. Also, the Potency result in [2], in test [3] and in test [4] was “inactive” in each case.

As for `CC(C)[C@@H]1[C@H]2CC[C@H](C2)[C@H]1N`, the Potency result in test [6] is “inactive”.

`CNCC[C@H](Oc1ccccc1OC)c1ccccc1`: in [1], the molecule was classed as inactive. The Potency in [3] was 14.1 µM (active); in [4], 11.2 µM (active).

As for `CC(C)(C)NC[C@H](O)COc1cccc2[nH]c(=O)[nH]c12`, the outcome in test [1] was inactive. Also, the Potency result in [2] and in test [4] was “inactive” each time.

For `NC1(C(=O)O)CC(C(=O)O)C1` (stereo not given), the Potency entry in test [7] was “inactive”.

As for `O=C(O)c1c2ccccc2cc2ccccc12`, in [7], the Potency entry is “inactive”. For the same molecule, the outcome in test [8] and in test [9] was inactive.

`CCCN=C(N)NCCC[C@H](N)C(=O)O`: the Potency in [6] was 2 µM (active).

For the molecule `NC1(C(=O)O)C[C@@H](C(=O)O)[C@H](C(=O)O)C1`, in test [6], the Potency is 7.94 µM (active).

For `CC(C)[C@H](CO)Nc1nc(Nc2cc(N)cc(Cl)c2)c2ncn(C(C)C)c2n1`, the result in test [10] and in test [11] was inactive.

For `COc1ccc2[nH]c(-c3ccccc3)c(CCNC(C)=O)c2c1`, the Potency in [6] is 7.94 µM (active). The Potency entry in test [12] and in test [13] was “inactive” each time. In addition, the molecule was called inactive in test [10] and in test [11].

For `CC(C)(C)c1ccc(S(=O)(=O)/C=C\C#N)cc1`, the outcome in [1] and in test [5] was inactive.

On to `Cc1sc(N)c(C(=O)c2cccc(C(F)(F)F)c2)c1C`, for which, in test [12], the Potency result is “inactive”. For the same molecule, the molecule was called inactive in test [10] and in [11].

Regarding `C=CC1=C(C)C2=NC1=CC1=NC(=CC3=NC(=CC4=NC(=C2)C(C)=C4CCC(=O)O)C(CCC(=O)O)=C3C)C(C=C)=C1C.[Zn]`, the Potency result in test [6] is “inactive”.

Take `COc1cc(CNC(=O)CCCC/C=C\C(C)C)ccc1O`: the Potency in [7] is 3.98 µM (active); in test [6], 7.94 µM (active) and 6.31 µM (active). In test [12], the Potency entry was “inactive”. In addition, the outcome in test [10] and in test [11] was inactive.

For the molecule `CC(C)=CCC/C(C)=C/CC/C(C)=C/CO`, the Potency entry in test [7] is “inactive”. Further, the molecule was called inactive in [8], in [9], in [10] and in test [11]. The Potency in test [13] is 31.2 µM (active).

Regarding `C[C@@H](C(=O)O)c1ccc(-c2ccccc2)c(F)c1`, the Potency in test [6] is 0.631 µM (active). Also, the result in test [8], in test [9] and in test [14] was inactive. The activity, negative = inhibition in [15] (parasite line A) was 6.83%; in test [15] (parasite line B), 6.59%. In addition, the Potency result with CP192, with DIV14, in the test on DIV17, in the test with GB4 and in the test with PC49 was “inactive” each time.

Regarding `N#CC(=C(/N)Sc1ccccc1N)/C(C#N)=C(/N)Sc1ccccc1N`, the call in test [1] was inactive. For the same molecule, the Potency in [7] was 316 nM (active) and 3.16 µM (active). In addition, the Potency entry in test [3] was “inactive”.

`CCOC(=O)C(CCc1ccccc1)NC1CCc2ccccc2N(CC(=O)O)C1=O` (stereo not given): the molecule was called inactive in [8], in [9] and in [14]. Further, the Potency result with CP192 and in the test on PC49 was “inactive” in each case. The Potency is 7.57 µM (active) with DIV14, 10.7 µM (active) in the test with DIV17 and 15.1 µM (active) with GB4.

For `CCCCC/C=C\C/C=C\C/C=C\C/C=C\CCCC(=O)O`, the call in test [8], in test [9], in test [10] and in test [11] was inactive. Further, the values for the Potency in test [12] and in [13] were 49.8 µM (active) and 44.1 µM (active), respectively.
